In ChEMBL document CHEMBL3988442, “University of Dundee, Small-Polar-MMV Screening Library” (2021):
In all, about 48,000 compounds went through this assay and about 13,000 (27%) showed an effect of 50% or more. Some of the results follow.

Test system: Wolbachia pipientis
Experiment: Anti-Wolbachia Cell-Based Screen
Assay type: functional
Design: scale not given: in the data most compounds retested in dose-response had high values
Conditions: 5 µM

Compared with `O=C(NCc1cc(O)ncn1)C1CCOc2ccccc2C1` (stereo unspecified), `Cc1cnc(CNC(=O)N(Cc2ccccc2)CC(C)(C)O)s1` is lower in “Percent Effect” value: 8.885% for the first, -9.272% for the second.

Going from `CNC(=O)C(NC(=O)CCc1cccc(OC2CCCC2)c1)C(C)C` (stereo unspecified) to `NC(=O)c1cccc(CC2CCN(C(=O)CO)C2)c1` (stereo unspecified), the “Percent Effect” value falls from -3.816% to -21.34%.

Compared with `COCCN1CCCC2(CCN(c3nc(C)nc4ccsc34)C2)C1=O` (stereo unspecified), `COCCN1CCCC(O)(CN2CCN(c3ncccc3C)CC2)C1=O` (stereo unspecified) is lower in “Percent Effect” value: -7.564% for the first, -16.41% for the second.

Going from `CC(C)(C)NC(=O)CN1CCCN(Cc2cc(C#N)ccc2F)CC1` to `CN1CCCN(c2nc3c(cnn3C(C)(C)C)c(=O)[nH]2)CC1`, the “Percent Effect” value falls from -2.969% to -5.062%.

Going from `Cc1noc(C)c1-c1cnc(CC2CCN(C(=O)c3cc[nH]n3)C2)cn1` (stereo unspecified) to `Cc1noc(C)c1-c1cc(CC2CCN(C(=O)c3cc[nH]n3)C2)ncn1` (stereo unspecified), the “Percent Effect” value rises from -12.99% to 98.42%.

Compared with `Cc1noc(C)c1CN1CC2(CCN(C(=O)c3cc[nH]n3)C2)CC1=O` (stereo unspecified), `Cc1noc(C)c1CN1CC2(CCN(C(=O)c3cscn3)CC2)CC1=O` is higher in “Percent Effect” value: -2.196% for the first, 4.447% for the second.

Compared with `Cc1noc(C)c1-c1cncc(CC2CCN(C(=O)c3cc[nH]n3)C2)n1` (stereo unspecified), `Cc1noc(C)c1-c1cccc(CC2CCN(C(=O)c3cscn3)C2)n1` (stereo unspecified) is higher in “Percent Effect” value: 110.9% for the first, 131.4% for the second.

Going from `CCCS(=O)(=O)N[C@H]1CN(c2ncccc2C(N)=O)C[C@@H]1C(C)C` to `CCCC1CN(CC(C)C)C(=O)c2cccnc2O1` (stereo unspecified), the “Percent Effect” value rises from -5.813% to 72.42%.

Going from `CC(=O)NCc1ccc(S(=O)(=O)NC(=O)c2ccc3c(c2)COC3)s1` to `CN(Cc1ccncc1)C(=O)c1ccc2c(c1O)OC(C)(C)C2`, the “Percent Effect” value falls from -2.938% to -3.741%.

First: Cc1nc2cc(O)nn2c(C)c1CCC(=O)NCCc1ccccc1
Second: Cc1nc2cc(O)nn2c(C)c1CCC(=O)NCCc1nccn1C
The “Percent Effect” value of the first is higher: 85.91% for the first, 84.09% for the second.

Compared with `Cc1nc2cc(O)nn2c(C)c1CCC(=O)NCCCC(C)C`, `CCNC(=O)CCc1c(C)nc2cc(O)nn2c1C` is lower in “Percent Effect” value: 90.92% for the first, 5.527% for the second.

Going from `Cn1ccnc1CCNC(=O)NCCC1CCCCO1` (stereo unspecified) to `CN(CCC1CCCCO1)c1nncc(-c2ccccc2)n1` (stereo unspecified), the “Percent Effect” value rises from -7.857% to 3.225%.

Compared with `Cc1nc2ncnn2c(C)c1CCC(=O)Nc1cccn(C)c1=O`, `COc1ccc(NC(=O)CCc2c(C)nc3cc(O)nn3c2C)cn1` is higher in “Percent Effect” value: 1.385% for the first, 3.127% for the second.

Compared with `Cc1noc(C)c1CS(=O)(=O)CC(=O)NCCc1ccccc1`, `CC(C)Cc1cc(C(=O)NCC2CCN(c3ccccc3F)C2)on1` (stereo unspecified) is lower in “Percent Effect” value: -9.569% for the first, -10.11% for the second.

Compared with `Cc1nc(NC(=O)CCc2c(C)nc3cc(O)nn3c2C)sc1C`, `CNC(=O)CCNC(=O)CCc1c(C)nc2cc(O)nn2c1C` is lower in “Percent Effect” value: 101.2% for the first, 99.53% for the second.

First: CO[C@@H]1CCN(S(=O)(=O)c2cn(C)cn2)[C@H]1Cc1cnn(C)c1.O=C(O)C(F)(F)F
Second: Cc1ccccc1C(=O)N1CCO[C@H]2[C@H](OCCN(C)C)CC[C@@H]21.O=C(O)C(F)(F)F
The “Percent Effect” value of the first is lower: 2.669% for the first, 99.34% for the second.

Going from `O=C([C@@H]1CCO[C@@H]2CCN(CC3CCOCC3)C[C@H]21)N1CCCC1` to `O=C(NC1CC1)N1CCC2(CC1)CC(N1CCOCC1)c1ccccc12.O=C(O)C(F)(F)F` (stereo unspecified), the “Percent Effect” value rises from -12.21% to 2.797%.

Compared with `CNC(=O)CCCNc1cc(C)nc2cc(C)nn12`, `CCn1nc(C)c(C(C)NC(=O)c2cccc(NCC(=O)O)c2)c1C` (stereo unspecified) is lower in “Percent Effect” value: 1.816% for the first, -10.01% for the second.

First: O=C(O)C(F)(F)F.O=C1[C@H]2CN(C3CCOC3)C[C@H]2CN1c1ccccc1 (stereo partly specified)
Second: O=C(O)C(F)(F)F.O=C(O)C(F)(F)F.O=C1[C@@H]2CCN(Cc3ccccn3)C[C@@H]2OCCN1c1ccccc1
The “Percent Effect” value of the first is lower: -7.814% for the first, 5.214% for the second.

Compared with `Cc1ccc(F)cc1S(=O)(=O)N1C[C@@H](C)[C@@](C)(O)C1`, `Cc1cccc(N2CCCC3(C2)CN(S(=O)(=O)C2CC2)CCO3)c1.O=C(O)C(F)(F)F` (stereo unspecified) is higher in “Percent Effect” value: -12.21% for the first, -4.65% for the second.

Going from `Cc1nc(O)c2nnn(C[C@H]3CCCN3C(=O)c3cccc(F)c3)c2n1` to `Cc1nc(O)c2nnn(C[C@H]3CCCN3C(=O)c3ccc(F)cc3)c2n1`, the “Percent Effect” value rises from -3.685% to 99.59%.

Going from `Cc1nc(O)c2nnn(C[C@H]3CCCN3C(=O)C(C)(C)C)c2n1` to `Cc1nc(O)c2nnn(C[C@H]3CCCN3C(=O)C3CCCC3)c2n1`, the “Percent Effect” value rises from 2.685% to 86.1%.

Going from `Cc1ccc(C(=O)N2CCC[C@@H]2Cn2nnc3c(O)nc(C)nc32)cc1` to `Cc1nc(O)c2nnn(C[C@H]3CCCN3C(=O)CCC3CCCC3)c2n1`, the “Percent Effect” value falls from 116% to 2.096%.

First: Cc1cccnc1CN(C)C(C(=O)O)c1ccc(C(C)(C)C#N)cc1 (stereo unspecified)
Second: CCC(NC(=O)c1cnc(N(C)C)nc1C)c1ccncc1 (stereo unspecified)
The “Percent Effect” value of the first is higher: -18.01% for the first, -21.92% for the second.

Going from `CC(C)Cc1ncc2c(n1)CN(c1cc(NC3CC3)nc(N)n1)C2` to `CC(C)Cc1cc(C(=O)NCC2CCCN(Cc3ccco3)C2)on1` (stereo unspecified), the “Percent Effect” value rises from 10.04% to 50.17%.

Compared with `CNC(=O)[C@@H]1C[C@@H](N)CN1c1nnc(-c2ccccc2)s1`, `CCNC(=O)[C@@H]1C[C@H](N)CN1C1CCN(c2ccccc2OC)CC1` is higher in “Percent Effect” value: -7.13% for the first, -4.243% for the second.

First: CCn1c(C)nnc1SCCNC(=O)c1cnc(N(C)C)nc1C
Second: CCn1nc(C)c(C(C)NC(=O)c2cnc(N(C)C)nc2C)c1C (stereo unspecified)
The “Percent Effect” value of the first is lower: -11.93% for the first, 101.2% for the second.

Going from `CCCn1cc(C(=O)NC(CC(=O)O)c2ccco2)c(C)n1` (stereo unspecified) to `CCCn1cc(C(=O)NC(C)c2c(C)nn(CC)c2C)c(C)n1` (stereo unspecified), the “Percent Effect” value rises from -1.122% to 107.4%.

Going from `CCCn1cc(C(=O)N[C@H]2CC[C@H](n3cnnc3)CC2)c(C)n1` to `CC(=O)N1CCC(Cc2cccc(-c3ccnn3C)n2)CC1`, the “Percent Effect” value rises from -5.85% to 116.5%.

Compared with `CCCn1ncc(C(=O)NC(C)c2c(C)nn(CC)c2C)c1C` (stereo unspecified), `CCCn1ncc(C(=O)N(CCOC)Cc2c(C)nn(CC)c2C)c1C` is lower in “Percent Effect” value: 101.8% for the first, -10.36% for the second.

Going from `CCN1CCN(C(=O)CCC2CCN(C(C)CSC)CC2)CC1` (stereo unspecified) to `CCn1c(CC2CCN(C(=O)c3ccnn3C)CC2)n[nH]c1=O`, the “Percent Effect” value rises from 2.757% to 13.3%.

Compared with `COC(=O)C(C)(C)NC(=O)c1cc2sc(N(C)C)nc2s1`, `CCOc1ccc(NC(=O)NCc2csc(NC)n2)cc1C` is higher in “Percent Effect” value: -3.943% for the first, -0.8345% for the second.

Going from `Cc1c(C2NC3(CCCC3)C(=O)N2CC2CC2)cc(C#N)n1C` (stereo unspecified) to `COc1ccc(C(=O)N2CCO[C@H]3[C@@H](OCC4CC4)CC[C@@H]32)cc1F`, the “Percent Effect” value falls from -11.2% to -14.51%.

First: CN(Cc1cc(Cl)c2c(c1)OCO2)Cc1cscn1
Second: CN(Cc1ccc2nonc2c1)C(=O)CCc1cc2n(n1)CCCNC2
The “Percent Effect” value of the first is higher: 1.61% for the first, -9.744% for the second.

First: CCc1ncnc2c1CCN(C(=O)c1cccn1C)CC2
Second: Cc1nc(N2CCN(C(=O)c3ccccc3)CC2)cc(-n2ccnc2)n1
The “Percent Effect” value of the first is lower: -9.929% for the first, -0.4006% for the second.

Going from `Cc1ccccc1C(=O)NC[C@@H]1CCN(C(=O)c2cscn2)C[C@H]1O` to `Cc1cnc(C(=O)N2CCC(COCc3ccccc3)C2)cn1` (stereo unspecified), the “Percent Effect” value falls from 3.097% to 0.6759%.

Going from `CN1CCC(Cc2nc(-c3ccnn3C)n(Cc3ccccc3)n2)CC1` to `c1ccc(-c2cnc(CN3CCn4c(nnc4C4CC4)C3)o2)cc1`, the “Percent Effect” value falls from -2.907% to -9.736%.

Compared with `Cc1noc(C)c1-c1cccc(CC2CCN(C(=O)CCC(=O)O)C2)n1` (stereo unspecified), `Cc1noc(C)c1-c1cccc(CC2CCN(C(=O)CN)C2)n1` (stereo unspecified) is higher in “Percent Effect” value: 2.064% for the first, 128.9% for the second.

Going from `CC(=O)N1CCC(Cc2cccc(-c3c(C)noc3C)n2)C1` (stereo unspecified) to `CC(C)(C)C(=O)N1CCC(COCc2ccccc2)C1` (stereo unspecified), the “Percent Effect” value falls from 135.5% to 14.31%.

First: CN(C)c1cc(C(F)(F)F)nc(N2CCCC2c2ccccn2)n1 (stereo unspecified)
Second: Cc1cc(N(C)C)nc(N2CCCC2c2ccccn2)n1 (stereo unspecified)
The “Percent Effect” value of the first is higher: 96.36% for the first, 92.86% for the second.

First: Cc1cc(N(C)C)nc(N2CCCC2c2cc(C)on2)n1 (stereo unspecified)
Second: Cc1cc(C2CCC2)nc(N(C)CCc2ccccn2)n1
The “Percent Effect” value of the first is higher: 41.35% for the first, 10.11% for the second.

Going from `c1ccc(C2CCCN2C2CSCCSC2)nc1` (stereo unspecified) to `c1ccc(C2CCCN2C2CCSCC2)nc1` (stereo unspecified), the “Percent Effect” value falls from 20.29% to -12.25%.

Compared with `CC(C)CN1C[C@H](COCc2ccccc2)Oc2ncccc2C1=O`, `CCCC1CN(CCOc2ccccc2)C(=O)c2cccnc2O1` (stereo unspecified) is higher in “Percent Effect” value: 89.35% for the first, 157.7% for the second.

First: COCCN1C[C@@H]2CN(c3ncccn3)C[C@@H]2C1=O
Second: CCCC1CN(CCOC)C(=O)c2cccnc2O1 (stereo unspecified)
The “Percent Effect” value of the first is lower: 3.665% for the first, 110.6% for the second.

First: CCOc1ncccc1CN1Cc2ncccc2C1=O
Second: CCOc1ccccc1CCN1Cc2ncccc2C1=O
The “Percent Effect” value of the first is higher: 24.49% for the first, 5.291% for the second.

Compared with `CCC(C)Oc1ccccc1CN1Cc2ncccc2C1=O` (stereo unspecified), `COc1cc(C(=O)NCC2CCCN(Cc3ccco3)C2)ccn1` (stereo unspecified) is lower in “Percent Effect” value: 3.69% for the first, 2.476% for the second.

First: O=S1(=O)COCCN1CCOc1ccccc1
Second: CN(C)CCO[C@@H]1CC[C@H]2[C@H]1OCCN2C(=O)CCc1ccccc1.O=C(O)C(F)(F)F
The “Percent Effect” value of the first is lower: -11.75% for the first, -7.187% for the second.

First: CCS(=O)(=O)NCCCNC1CSCCc2ccccc21 (stereo unspecified)
Second: CN(C)CCO[C@@H]1CC[C@H]2[C@H]1OCCN2C(=O)c1ccccc1F
The “Percent Effect” value of the first is lower: 1.268% for the first, 79.95% for the second.

First: Cc1ccoc1C(=O)N1CCO[C@H]2[C@H](OCCN(C)C)CC[C@@H]21.O=C(O)C(F)(F)F
Second: Cc1cc(C(=O)N2CCO[C@H]3[C@H](OCCN(C)C)CC[C@@H]32)c(C)[nH]1.O=C(O)C(F)(F)F
The “Percent Effect” value of the first is lower: -19.8% for the first, 104.2% for the second.

Compared with `Cc1cc(C(=O)N2CCO[C@H]3[C@H](Oc4ccccn4)CC[C@@H]32)c(C)[nH]1.O=C(O)C(F)(F)F`, `Cc1occc1C(=O)N1CCO[C@H]2[C@H](OCc3ccccn3)CC[C@@H]21.O=C(O)C(F)(F)F` is lower in “Percent Effect” value: -3.803% for the first, -3.941% for the second.

With `Cc1occc1C(=O)N1CCO[C@H]2[C@H](OCc3cccnc3)CC[C@@H]21.O=C(O)C(F)(F)F` the “Percent Effect” value was 4.513%.
